Hits are enriched below; roughly 19% of the tested compounds scored in any of these assays.
DT40 TDP1 no CPT: qHTS for Inhibitors of human tyrosyl-DNA phosphodiesterase 1 (TDP1): qHTS in cells in absence of CPT. AID 686978, 2013. 420,000 tested, 15% active. Potency, µM (highest dose often 46.2 µM), usual class: inhibitors. DT40 Tdp1-/- hTDP1 cells, no CPT, ATP luminescence, 48 h; further: nearly all actives have a fitted effect of over 55% in size
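Seeded 400 DT40-hTDP1 cells/well (vehicle DMSO, no 20 nM CPT); pinned compounds; ≥48 hr at 37 °C; CellTiter-Glo luminescence as viability measure.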
HT1080 IDH1KD tx: toxicity to HT-1080 IDH1 knockdown cells (counter line). HT-1080 IDH1 knockdown viability, ATP luminescence, 48 h. Potency, µM (doses to about 46.1 µM), usual class: cytotoxic. 360,000 tested, 2% active. AID 686971
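% activity derives from luminescence (CellTiter-Glo), normalised to DMSO and no-cell wells. HT-1080-IDH1KD cells, 750/well, had 48 h compound exposure at 37 °C.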
KB-V1 MDR tox: KB-V1 MDR subline cytotoxicity | KB-V1 MDR cells viability, CellTiter-Glo, 72 h | Potency, µM (top dose mostly 46.1 µM), most hits filed as cytotoxic | 400,000 tested, 3.4% active | AID 1347076; further: nearly all actives have a fitted effect of over 60% in size
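In this primary screen, KB-V1 cells overexpressing P-gp are incubated with library compounds (lowest to highest concentration) for 72 h at 37 degrees C before a luminescent ATP viability read.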
KB-3-1 tox: kills parental KB-3-1 adenocarcinoma cells; KB-3-1 viability, CellTiter-Glo ATP luminescence, 72 h; Potency, µM (doses to about 46.1 µM), hits mostly cytotoxic; 400,000 tested, 1.4% active; AID 1347075; further: nearly all actives have a fitted effect of over 60% in size
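KB-3-1 cells, DMEM (no phenol red) + 10% FBS; compound by pin transfer, 72 h, 37 °C. Readout: CellTiter-Glo luminescence after 10 min. Data normalized, curve-fitted.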
DT40 TDP1 CPT: growth inhibition of DT40 Tdp1-/-;hTDP1 cells with camptothecin (screen for TDP1 inhibitors). chicken DT40 Tdp1-/-;hTDP1 cells + 20 nM CPT, ATP luminescence, 48 h. Potency, µM (doses to about 46.2 µM), usual class: inhibitors. 420,000 tested, 12% active. AID 686979; further: nearly all actives have a fitted effect of over 55% in size
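Chicken DT40 Tdp1-/- cells complemented with human TDP1, 400 cells/well, exposed to compounds plus 20 nM camptothecin for at least 48 h at 37 C; viability read as ATP content by CellTiter-Glo luminescence.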
HT1080NT lethal: kills 2HG-producing HT-1080-NT fibrosarcoma cells. HT-1080-NT fibrosarcoma viability, CellTiter-Glo ATP luminescence, 48 h. Potency, µM (series often up to 46.1 µM), actives largely listed as cytotoxic. 360,000 tested, 1.6% active;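 further: NT is the 2HG producing partner of a matched IDH1 knockdown line; nearly all actives have a fitted effect of over 55% in size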
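Viability by CellTiter-Glo luminescence after 48 h compound exposure at 37C of HT-1080-NT cells (750/well, RPMI, 5% FBS). % activity scaled between DMSO wells and medium-only wells, then curve-fitted and categorized by curve class.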
Large screens that a line does not name were inactive. The call rests on the fitted dose curve; in most records, active means well fitted curve in the direction sought with a large enough effect; inconclusive means small, poorly fitted or top-dose-only effect, or another doubt; inactive means no such curve, though single readings can be large; an effect the other way counts as inactive or inconclusive.

Cc1cccc(C)c1-n1nnnc1C1(C)CCC(=O)N1Cc1cccnc1 (stereo not drawn)	none
O=c1ccn([C@@H]2O[C@H](CNCc3cccn3-c3ccncc3)[C@@H](O)[C@H]2O)c(=O)[nH]1	DT40 TDP1 CPT inconclusive
Cc1ccc(C)c(NC(=O)c2cnn(-c3ccc(F)cc3F)c2C2CCNCC2)c1	DT40 TDP1 no CPT 9.2µM, DT40 TDP1 CPT 21µM (no result: HT1080 IDH1KD tx, HT1080NT lethal)
O=C(COC(=O)CNC(=O)c1ccccc1F)NC1CC1	none
Cc1ccc(CSC2=NC(C)(C)Nc3ccccc32)c(C)c1	DT40 TDP1 no CPT inconclusive (no result: HT1080 IDH1KD tx, HT1080NT lethal)
Cn1c2ccccc2c(=O)c2cc(C#CC3(O)CCCCC3)ccc21	DT40 TDP1 no CPT inconclusive, KB-V1 MDR tox inconclusive, KB-3-1 tox inconclusive, DT40 TDP1 CPT 16µM
CC(C)(C)c1ccc(C(=O)/C=C2\NC(=O)CS2)cc1	DT40 TDP1 no CPT 18.4µM, KB-V1 MDR tox inconclusive, KB-3-1 tox inconclusive, DT40 TDP1 CPT 14.6µM
Cc1ccc(C)c(C(O)c2ncc(-c3ccccc3)[nH]2)c1 (stereo not drawn)	DT40 TDP1 CPT inconclusive
Cc1cccc(CCNC(=O)Cn2ncc3c(=O)oc4ccccc4c32)c1	DT40 TDP1 CPT inconclusive (no result: HT1080 IDH1KD tx, HT1080NT lethal)
CCOc1ccc(-n2c(C)cc(/C=N/N(C)C)c2C)cc1	DT40 TDP1 no CPT 7.3µM, DT40 TDP1 CPT 9.2µM
NNC(=O)C(=O)Nc1ccc(O)cc1	HT1080 IDH1KD tx inconclusive, KB-3-1 tox inconclusive, HT1080NT lethal 7.31µM
C(=C\c1ccccc1)/CN1CCN(C(c2nnnn2-c2ccc3c(c2)OCCO3)C2CC2)CC1 (stereo not drawn)	DT40 TDP1 no CPT 15µM, HT1080 IDH1KD tx inconclusive, DT40 TDP1 CPT 23µM
COCCNC(=O)CCCN1C(=O)CCn2nc(-c3cccn3C)cc21	none (no result: HT1080 IDH1KD tx, HT1080NT lethal)
CCC1(C)SC(N)=NN1C(C)=O (stereo not drawn)	none
COc1ccc(N2CCN(C(c3ccc(F)cc3)c3sc4nc(-c5ccco5)nn4c3O)CC2)cc1 (stereo not drawn)	DT40 TDP1 no CPT inconclusive (no result: HT1080 IDH1KD tx, HT1080NT lethal)
COCCn1cnc2c1c(=O)[nH]c(=O)n2Cc1ccccc1	none
Cc1ccc(C(=O)NNC(=O)c2ccccc2O)cc1S(=O)(=O)N1CCCCC1	DT40 TDP1 no CPT inconclusive, KB-V1 MDR tox inconclusive, KB-3-1 tox inconclusive, DT40 TDP1 CPT 16µM
CC1CN(C(=O)c2cc(-c3ccc(Cl)s3)nc3ccccc23)CC(C)O1 (stereo not drawn)	DT40 TDP1 no CPT 16µM, DT40 TDP1 CPT inconclusive
COc1ccc(N2CCN(Cc3nc(Cc4cccc(F)c4)no3)C(C)C2)cc1 (stereo not drawn)	DT40 TDP1 no CPT 18µM
Oc1ccc(Br)cc1-c1nc2cnccn2c1NC1CCCCC1	HT1080NT lethal inconclusive
COc1cccc(C2C=C(c3ccc(C)c(C)c3)Nc3nnnn32)c1OC (stereo not drawn)	DT40 TDP1 no CPT 3.7µM, KB-3-1 tox 4.1µM, DT40 TDP1 CPT 5.2µM (no result: HT1080 IDH1KD tx, HT1080NT lethal)
Cc1cc(C(=O)NCCN2CCN(c3cccc(Cl)c3)CC2)n(-c2ccccc2)n1	DT40 TDP1 no CPT 4.11µM, HT1080 IDH1KD tx 16.4µM, KB-3-1 tox 14.6µM, DT40 TDP1 CPT 5.8µM, HT1080NT lethal 8.2µM
CC(NC(=O)Cc1ccccc1)C(c1ccccc1)N1CCOCC1 (stereo not drawn)	none
O=C(CSc1nc2ccccc2c(=O)n1CCCN1CCOCC1)Nc1ccccc1OC(F)F	DT40 TDP1 no CPT 21µM, DT40 TDP1 CPT 18µM
CCCc1nc2oc3c(NCCN(C)C)ncnc3c2c2c1CCCC2	DT40 TDP1 no CPT 16.4µM, HT1080 IDH1KD tx inconclusive, KB-3-1 tox inconclusive, DT40 TDP1 CPT 18.4µM
CCOC(=O)c1c(CN2CCCCC2)n(C)c2cc(Br)c(O)c(CN(C)C)c12	DT40 TDP1 no CPT inconclusive, DT40 TDP1 CPT 18µM
O=C(Nc1cccc(S(=O)(=O)C(F)(F)F)c1)[C@H]1C[C@H](O)[C@@H](CO)O1	none
Cc1cccc(NC(=O)CSc2nnc(-c3cccs3)o2)c1	DT40 TDP1 no CPT inconclusive, DT40 TDP1 CPT inconclusive (no result: HT1080 IDH1KD tx, HT1080NT lethal)
Nc1nonc1-n1nnc(C(=O)N/N=C/c2cc(Br)ccc2O)c1CNc1ccccc1	DT40 TDP1 no CPT 8.2µM, HT1080 IDH1KD tx 23µM, KB-3-1 tox inconclusive, DT40 TDP1 CPT 8.2µM, HT1080NT lethal inconclusive
Cc1ccccc1C(=O)Nc1ccc2nc(SCCOc3ccccc3)sc2c1	DT40 TDP1 no CPT inconclusive, DT40 TDP1 CPT inconclusive (no result: HT1080 IDH1KD tx, HT1080NT lethal)
COc1ccc(NC(=O)Nc2nc(C(N)CC(C)C)cs2)cc1 (stereo not drawn)	DT40 TDP1 no CPT 16µM, HT1080 IDH1KD tx inconclusive, DT40 TDP1 CPT inconclusive, HT1080NT lethal inconclusive
COC(CNC(=O)C1CCCN1C(=O)OCc1ccccc1)OC (stereo not drawn)	none
Cc1cc(C(=O)NCC2CCC3(CCN(Cc4ccc5ccccc5c4)CC3)O2)n(C)n1 (stereo not drawn)	DT40 TDP1 no CPT 16µM, DT40 TDP1 CPT 21µM (no result: HT1080 IDH1KD tx, KB-V1 MDR tox, KB-3-1 tox, HT1080NT lethal)
CCOC(=O)c1cc(S(=O)(=O)N2CCN(c3ccc(F)cc3)CC2)[nH]n1	DT40 TDP1 no CPT 18.4µM, DT40 TDP1 CPT 16.4µM (no result: HT1080 IDH1KD tx, HT1080NT lethal)
COc1cccc(NC(=O)CN(C)C(=O)/C=C/c2cn(-c3ccccc3)nc2-c2ccc(C)cc2)c1	DT40 TDP1 no CPT inconclusive, DT40 TDP1 CPT inconclusive
N#CC1=C(N)OC2=C(C(=O)CCC2)C1c1ccccc1 (stereo not drawn)	none
